In the library only some 2.3% were active in any assay of this set; here they are far more common.
AmpC inh no detg: AmpC beta-lactamase inhibition without detergent | Potency, µM (series often up to 57.1 µM), actives largely listed as inhibitors | hit rate 0.52% among 330,000 | AmpC nitrocefin hydrolysis, absorbance 480 nm, 0.0001% Triton | AID 485341 | P00811; further: nearly all actives have a fitted effect of over 20% in size
Target sequence (P00811 whole entry, looked up): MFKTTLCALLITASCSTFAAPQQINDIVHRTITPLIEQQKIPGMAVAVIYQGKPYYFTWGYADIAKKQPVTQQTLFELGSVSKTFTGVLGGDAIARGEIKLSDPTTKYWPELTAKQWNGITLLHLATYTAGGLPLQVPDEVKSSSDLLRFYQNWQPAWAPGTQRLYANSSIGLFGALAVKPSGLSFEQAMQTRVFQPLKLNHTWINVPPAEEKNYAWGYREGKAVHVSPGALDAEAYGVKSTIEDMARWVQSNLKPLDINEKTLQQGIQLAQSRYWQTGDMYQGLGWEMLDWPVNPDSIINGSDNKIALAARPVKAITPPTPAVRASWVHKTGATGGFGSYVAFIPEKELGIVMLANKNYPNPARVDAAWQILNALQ
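AmpC (5.3 nM in the dispensed reagent) in 20 mM phosphate pH 7.0 with 0.01% (detergent screen) or 0.0001% Triton X-100 was preincubated with compounds for 15 min at room temperature. Nitrocefin was then added from an 800 uM solution, and hydrolysis was followed at 480 nm.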
AmpC inh detg: inhibitors of E. coli AmpC beta-lactamase with detergent | P00811 | AmpC hydrolysis of nitrocefin, absorbance 480 nm, 0.01% Triton | Potency, µM (top dose mostly 114 µM), most hits filed as inhibitors | hit rate 0.041% among 370,000 | AID 485294; further: nearly all actives have a fitted effect of over 25% in size
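20 mM phosphate pH 7.0 + 0.01% (detergent screen) or 0.0001% Triton X-100; 5.3 nM AmpC reagent; cpd preinc 15 min RT; nitrocefin (800 uM stock) to start; A480 q20 s × 4 min; Activity was normalised to no-enzyme and no-compound control wells.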
Lassa entry inh: inhibitors of Lassa virus binding or cell entry; Lassa virus pseudotype entry inhibition, cell reporter; Potency, µM (series often up to 37.9 µM), usual class: inhibitors; hit rate 1.2% among 300,000; calls by dose curve; tested in HEK293 cells; further: nearly all actives have a fitted effect of over 50% in size
AMA1-RON2 inh: inhibitors of Plasmodium falciparum AMA1-RON2 interaction; AlphaScreen AMA1-biotinylated RON2 peptide binding; Potency, µM (top dose mostly 58.2 µM), hits mostly inhibitors; hit rate 0.2% among 360,000; AID 720542; further: nearly all actives have a fitted effect of over 45% in size
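AMA1 (3D7) with his tag at 25 nM final met compounds first, then biotinylated RON2 peptide at 25 nM; detection used donor plus acceptor beads, 10 µg/mL apiece, read by AlphaScreen after 30 min at room temperature.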
Marburg entry inh: Marburg virus entry inhibition | hit rate 1.8% among 300,000 | Marburg virus pseudotyped entry inhibition, cell reporter | Potency, µM (doses to about 37.8 µM), most hits filed as inhibitors; calls by dose curve; tested in HEK293 cells
Hits are given with their value; n = inactive; u = inconclusive; x = no result shown; [ ] = another dose, or the depositor's remark. Unless noted, the call rests on the fitted dose curve; in most records, active means well fitted curve in the direction sought with a large enough effect; inconclusive means small, poorly fitted or top-dose-only effect, or another doubt; inactive means no such curve, though single readings can be large; an effect the other way counts as inactive or inconclusive.

SMILES	AmpC inh no detg	AmpC inh detg	Lassa entry inh	AMA1-RON2 inh	Marburg entry inh
Cc1nnc(NC(=O)CSCc2cc(=O)c3ccccc3[nH]2)s1	n	u	n	x	x
CCOC(=O)N/N=C/c1ccc(N(CC)CC)cc1O	n	n	4.5µM	n[2.32 µM]	u
Cc1cccc(N2C(=O)CSC23C(=O)N(Cc2cccc(C(F)(F)F)c2)c2ccccc23)c1 (stereo not given)	x	n	n	x	x
CCOC(=O)c1ccc(S(=O)(=O)NCC(c2ccc(N(C)C)cc2)c2c[nH]c3ccccc23)cc1 (stereo not given)	n	n	n	14.1µM	n
CCN(CC)c1ccc(/C=N/NC(=O)c2c(Cl)cnn2C)c(O)c1	n	n	21µM	n	1.1µM
COc1ccc(CN2C[C@]3(CO)OC(CO)C[C@H]3[S+]2(=O)[O-])cc1 (stereo not given in full)	x	x	n	x	x
Cc1cc(/C=N/n2cnnc2)c(C)n1-c1ccc(Cl)cc1	n	n	n	n	u
COC(=O)[C@@H]1CC[C@H](C)[C@@H](c2ccc(C)cc2)N1C(=O)c1ccc(/C=N/OC[C@H]2O[C@H](c3ccccc3)C=C[C@@H]2Oc2ccc(OC)cc2)cc1	x	x	x	x	n
CN(C)c1ccc([C@H]2[C@@H]3C(=O)N(c4ccc(C(=O)O)cc4)C(=O)[C@H]3ON2c2ccccc2)cc1	x	x	x	x	n
CCOc1cc(C2C(C#N)=C(N)Oc3c2c(=O)oc2ccccc32)ccc1OC(=O)c1cccs1 (stereo not given)	16µM	u	n	n	n
Cc1c(Cl)cccc1NC(=O)Nc1ccc2snnc2c1	x	n	u	x	u
CN(C)CC/C=C1\c2ccccc2Sc2ccc(Cl)cc21	n	u	u	n	u
CCC(C)(C)c1ccc(Oc2ccc(N)cc2)cc1	n	n	u	u	3.98µM
COc1ccc(C(=O)N(Cc2ccc(C(C)C)cc2)C2CCS(=O)(=O)C2)cc1 (stereo not given)	x	n	n	x	u
CC(=O)c1cccc(NC(=O)c2ccc(-c3ccccc3[N+](=O)[O-])o2)c1	n	n	u	n	4.61µM
COCCN(C(=O)Cc1cccs1)C(C(=O)NCc1ccc(OC)cc1)c1ccc(C)cc1 (stereo not given)	0.32µM	n	u	n	u
COc1ccc(NC(=O)Cn2cnc3c(oc4ccccc43)c2=O)cc1OC	x	n	n	x	x
Cc1nc(CS(=O)(=O)c2ccc(Cl)cc2)cc(Sc2ccc(Cl)cc2)n1	3.98µM	n	n	n	n
CCOC(=O)C1CCCN(C(=O)c2cc(Nc3ccc(OC)cc3OC)nc3ccccc23)C1 (stereo not given)	n	n	u	n	n
CCOC(=O)C1CCN(C(c2cccc(OC)c2)c2sc3nc(C)nn3c2O)CC1 (stereo not given)	10µM	u	x	n	x
CC(=O)CC1OC(=O)C(Br)=C1NCc1ccccc1 (stereo not given)	n	n	u	n	18µM
O=C(CCNC(=O)c1ccc(Br)cc1)NC1CCCc2ccccc21 (stereo not given)	n	n	7.1µM	n	2.2µM
CCOC(=O)c1cnn(-c2ccc(Cl)cc2)c1C1CCN(C(=O)OC(C)(C)C)CC1	n	n	3.26µM	u	u
Cc1ccc(NC(=O)COC(=O)/C(=C/c2cccs2)c2cccs2)cc1S(=O)(=O)N(C)C	u	n	11µM	n	u
COc1ccc(CN(C(=O)Cc2c[nH]c3ccccc23)C(C(=O)NC2CCCCC2)c2ccc(C)o2)cc1 (stereo not given)	n	n	7.3µM	n	7.3µM
SMILES	AmpC inh no detg	AmpC inh detg	Lassa entry inh	AMA1-RON2 inh	Marburg entry inh
C(=N\Nc1nc(Nc2ccccc2)nc(N2CCOCC2)n1)/c1c[nH]c2ccccc12	n	n	u	n	0.073µM
C=CCNC(=S)N/N=C/c1ccc(C(C)(C)C)cc1	n	n	u	n	u
CCN(CC)c1ccc(/C=N/Nc2ccc(C)cc2)c(O)c1	n	n	n	u	n
CN(C)CC/C=C1/c2ccc(F)cc2Sc2ccc(Cl)cc21	x	x	u	u	13µM
Cn1c(=O)c2c(nc(CN3CCN(Cc4ccccc4)CC3)n2CCN2CCOCC2)n(C)c1=O	n	n	n	n	n
CN(C)CC/C=C1\c2ccccc2Sc2cc(F)c(Cl)cc21	x	x	u	n	14µM
CC(C)c1ccc(Cc2cn3cc(-c4cc5ccccc5oc4=O)nc3s2)cc1	x	n	n	x	u
CCC[n+]1c2ccccc2cc2ccccc21	n	u	u	n	u
CN(C)c1ccc(/C=N/NC(=S)NCc2ccccc2)cc1	n	u	0.282µM	u	n
COc1ccc(/C=N/NC(=S)Nc2ccccc2[N+](=O)[O-])cc1O	n	n	23µM	n	u
COc1ccc(C=CN(CCc2ccc(OC)c(OC)c2)C(=O)c2ccccn2)cc1	x	x	x	x	n
Cc1ccc(NS(=O)(=O)c2ccc(NC(=O)c3cccc(NC(=O)C(C)C)c3)cc2)cc1	n	n	u	n	13µM
O=C(NN=C1C[C@@H](O)[C@H](O)[C@H]2[C@@H]3C(=O)N(Cc4ccc5c(c4)OCO5)C(=O)[C@@H]3CC[C@H]12)OCc1ccccc1	x	x	u	x	n
Cc1cccc(NC(=O)c2ccc3c(O)c(S(=O)(=O)c4ccccc4)c(=O)[nH]c3c2)c1C	x	n	n	x	x
COc1ccccc1Nc1ccc(NC(=O)c2cccc([N+](=O)[O-])c2C)cc1	3.2µM	n	x	n	x
NC(=O)N1c2ccccc2C=Cc2ccccc21	n	n	u	n	n
N#CC1=C(N)Oc2c(c(=O)oc3ccccc23)C1c1cccnc1 (stereo not given)	n	n	n	n	n
COc1cccc(NC(=O)c2ccc(-c3ccc([N+](=O)[O-])cc3)o2)c1	17.8µM	n	n	n	u
Cc1ccc(-c2n[nH]c(=S)n2/N=C/C=C/c2ccccc2[N+](=O)[O-])cc1	n	n	12.6µM	n	n
CCN1CCN(c2nc3c(c(=O)n(C)c(=O)n3C)n2Cc2cccc3ccccc23)CC1	n	n	n	n	u
Cc1ccc(Nc2nc(N/N=C/c3c[nH]c4ccccc34)nc(N3CCOCC3)n2)cc1	n	u	15µM	n	0.21µM
Cc1ccccc1C(=O)N/N=C/c1ccc([N+](=O)[O-])s1	n	u	n	n	4.1µM
COc1cccc(N2CCN(C(=O)c3cnn(-c4ccc(C)cc4C)c3C3CCN(C(=O)OC(C)(C)C)CC3)CC2)c1	x	n	1.12µM	x	x
COC(=O)c1ccc(CN(c2ccc(C(=O)O)c(O)c2)S(=O)(=O)c2ccc(Cl)c([N+](=O)[O-])c2)cc1	7.9µM	n	n	n	u
Nc1nc(N)c2c(ccc3c2ccn3Cc2cccc([N+](=O)[O-])c2)n1	x	x	x	32µM	x
CCN1CCN(Cc2nc3c(c(=O)n(C)c(=O)n3C)n2Cc2cccc3ccccc23)CC1	0.159µM	n	n	n	u
Cc1ccc(NC(=O)CCn2c(=O)c3cccn3c3ccccc32)c(Cl)c1	x	n	u	x	x
CCOc1ccc(CNC(=S)N/N=C/c2ccc(OC)c(OC)c2)cc1	n	n	2.82µM	n	n
CCC(C)(C)c1ccc(Oc2cccc(C(=O)O)c2)cc1	n	n	n	n	n
O=C(N/N=C/c1ccc([N+](=O)[O-])s1)c1ccccc1Br	n	n	u	n	u

Bioassay records: PubChem, National Center for Advancing Translational Sciences (NCATS)
